According to PubChem BioAssay AID1159580 (chemical genetic matrix, 2015):
About 2,000 (36%) of roughly 5,500 compounds were called active. Another 18% or so got no clear call; they are omitted. No stated cut-off is given here; in the data, active means normalized growth mostly below about 0.91 (no sharp cut-off); inconclusive means no clear call, values can overlap the other calls; inactive means mostly above about 0.92. The list shows a part of the results.

Experiment: chemical genetic growth profiling, strain panel (AID 1159580);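 further: tested at 20 µM; growth read once vehicle control cultures reached saturation at 30 °C; 1 = growth at the plate median or of vehicle wells; lower values mean less growth of the strain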
Conditions: S. cerevisiae deletion strains, growth OD
[1] = locus YHR030C, strain SLT2, hits give low values
[2] = locus YHR079C, strain IRE1, hits give low values
[3] = locus YJL095W, strain BCK1, hits give low values
[4] = locus YJR066W, strain TOR1, hits give low values
[5] = locus YLR113W, strain HOG1, hits give low values
[6] = locus YNL183C, strain NPR1, hits give low values
[7] = locus YOR231W, strain MKK1, hits give low values
[8] = locus YPL256C, strain CLN2, hits give low values
[9] = locus YAR019C, strain CDC15, hits give low values
[10] = locus YBL105C, strain PKC1, hits give low values
[11] = locus YBR135W, strain CKS1, hits give low values
[12] = locus YBR136W, strain MEC1, hits give low values
[13] = locus YBR160W, strain CDC28, hits give low values
[14] = locus YDL017W, strain CDC7, hits give low values
[15] = locus YDL028C, strain MPS1, hits give low values
[16] = locus YDL101C, strain DUN1, hits give low values
[17] = locus YDL108W, strain KIN28, hits give low values
[18] = locus YDL132W, strain cdc53, hits give low values
[19] = locus YDL214C, strain PRR2, hits give low values
[20] = locus YDR052C, strain DBF4, hits give low values
[21] = locus YDR054C, strain cdc34, hits give low values
[22] = locus YDR226W, strain ADK1, hits give low values
[23] = locus YDR477W, strain SNF1, hits give low values
[24] = locus YER123W, strain YCK3, hits give low values
[25] = locus YER133W, strain GLC7, hits give low values
[26] = locus YFL009W, strain cdc4, hits give low values
[27] = locus YFL029C, strain CAK1, hits give low values
[28] = locus YFR003C, strain YPI1, hits give low values
[29] = locus YFR019W, strain FAB1, hits give low values
[30] = locus YFR028C, strain CDC14, hits give low values
[31] = locus YGR040W, strain KSS1, hits give low values
[32] = locus YGR052W, strain FMP48, hits give low values
[33] = locus YGR092W, strain DBF2, hits give low values
[34] = locus YHR082C, strain KSP1, hits give low values
[35] = locus YHR205W, strain SCH9, hits give low values
[36] = locus YIL147C, strain SLN1, hits give low values
[37] = locus YJL128C, strain PBS2, hits give low values
[38] = locus YJL157C, strain FAR1, hits give low values
[39] = locus YJR016C, strain ILV3, hits give low values
[40] = locus YJR066W, strain TOR1 (second series), hits give low values
[41] = locus YKL048C, strain ELM1, hits give low values
[42] = locus YKL067W, strain YNK1, hits give low values
[43] = locus YKL101W, strain HSL1, hits give low values
[44] = locus YKL193C, strain SDS22, hits give low values
[45] = locus YKL203C, strain TOR2, hits give low values
[46] = locus YLR133W, strain CKI1, hits give low values
[47] = locus YLR403W, strain SFP1, hits give low values
[48] = locus YML070W, strain DAK1, hits give low values
[49] = locus YMR001C, strain CDC5, hits give low values
[50] = locus YMR205C, strain PFK2 (second series), hits give low values
[51] = locus YMR277W, strain FCP1, hits give low values
[52] = locus YNL006W, strain LST8, hits give low values
[53] = locus YNL020C, strain ARK1, hits give low values
[54] = locus YNL161W, strain CBK1, hits give low values
[55] = locus YNL207W, strain RIO2, hits give low values
[56] = locus YNL222W, strain SSU72, hits give low values
[57] = locus YNL307C, strain MCK1 (second series), hits give low values
[58] = locus YOL078W, strain AVO1, hits give low values
[59] = locus YOL136C, strain PFK27, hits give low values
[60] = locus YOR061W, strain CKA2, hits give low values
[61] = locus YOR119C, strain RIO1, hits give low values
[62] = locus YOR329C, strain SCD5, hits give low values
[63] = locus YPL031C, strain PHO85, hits give low values
[64] = locus YPL153C, strain RAD53, hits give low values
[65] = locus YPL204W, strain HRR25, hits give low values
[66] = locus YPL209C, strain IPL1, hits give low values
[67] = locus YPR025C, strain CCL1, hits give low values
[68] = locus YPR106W, strain ISR1, hits give low values
[69] = locus YPR111W, strain DBF20, hits give low values
[70] = strain NNK1, hits give low values
[71] = strain TSCII, hits give low values

Measured: normalized growth

O=C(CCNNC(=O)c1ccncc1)NCc1ccccc1
inactive: locus YAL040C, strain CLN3, hits give low values 0.999 | locus YCL061C, strain MRC1 (second series), hits give low values 1 | locus YDR150W, strain NUM1, hits give low values 0.998 | locus YDR363W, strain ESC2, hits give low values 0.959 | locus YER002W, strain NOP16, hits give low values 0.994 | locus YGR229C, strain SMI1, hits give low values 0.986 | [1] 0.978 | [2] 0.975 | [3] 0.972 | [4] 0.961 | locus YJR075W, strain HOC1, hits give low values 0.994 | [5] 0.966 | locus YMR263W, strain SAP30, hits give low values 0.994 | locus YNL153C, strain GIM3, hits give low values 0.99 | locus YNL175C, strain NOP13, hits give low values 0.996 | [6] 0.931 | locus YNL197C, strain WHI3, hits give low values 0.993 | locus YNL224C, strain SQS1, hits give low values 0.998 | locus YOR083W, strain WHI5 (second series), hits give low values 1 | [7] 0.97 | locus YPL055C, strain LGE1, hits give low values 0.987 | locus YPL241C, strain CIN2, hits give low values 1 | [8] 0.974

O=C(NCc1ccncc1)c1ccc(-n2cccn2)cc1
active: [5] 0.854
inactive: [9] 0.989 | [10] 0.984 | [11] 0.982 | [12] 0.982 | [13] 0.984 | [14] 0.992 | [15] 0.983 | [16] 0.982 | [17] 0.982 | [18] 0.984 | [19] 0.972 | [20] 0.987 | [21] 0.988 | [22] 0.983 | [23] 0.972 | [24] 0.941 | [25] 0.969 | [26] 0.981 | [27] 0.988 | [28] 0.98 | [29] 0.962 | [30] 0.979 | [31] 0.96 | [32] 1 | [33] 0.985 | [1] 1.11 | [2] 1.1 | [34] 1.05 | [35] 0.985 | [36] 0.982 | [3] 0.981 | [37] 0.953 | [38] 0.973 | [39] 0.984 | [40] 0.971 | [4] 1.09 | [41] 0.959 | [42] 0.972 | [43] 0.962 | [44] 0.976 | [45] 1.03 | [46] 0.955 | [47] 0.99 | [48] 0.954 | [49] 0.984 | [50] 0.973 | [51] 0.978 | [52] 0.993 | [53] 0.974 | [54] 0.985 | [6] 1.02 | [55] 0.981 | [56] 0.982 | [57] 0.966 | [58] 0.981 | [59] 0.928 | [60] 0.965 | [61] 1.02 | [7] 0.95 | [62] 0.986 | [63] 0.964 | [64] 0.969 | [65] 0.935 | [66] 0.984 | [8] 1.02 | [67] 0.987 | [68] 0.982 | [69] 0.968 | [70] 0.984 | [71] 0.981

O=C(Nc1ccc(N2CCOCC2)cc1)c1ccc(-n2cccn2)cc1
inactive: [9] 0.994 | [10] 0.982 | [11] 0.974 | [12] 0.979 | [13] 0.975 | [14] 0.983 | [15] 0.985 | [16] 0.981 | [17] 0.974 | [18] 0.973 | [19] 0.959 | [20] 0.985 | [21] 0.987 | [22] 0.982 | [23] 0.96 | [24] 0.915 | [25] 0.957 | [26] 0.988 | [27] 0.988 | [28] 0.988 | [29] 0.955 | [30] 0.977 | [31] 0.953 | [32] 1.01 | [33] 0.991 | [1] 1.13 | [2] 1.1 | [34] 1.07 | [35] 0.982 | [36] 0.972 | [3] 1 | [37] 0.95 | [38] 0.966 | [39] 0.986 | [40] 0.96 | [4] 1.1 | [41] 0.946 | [42] 0.954 | [43] 0.931 | [44] 0.981 | [45] 1.04 | [5] 0.9 | [46] 0.962 | [47] 0.984 | [48] 0.928 | [49] 0.983 | [50] 0.95 | [51] 0.985 | [52] 0.979 | [53] 0.96 | [54] 0.978 | [6] 1.03 | [55] 0.979 | [56] 0.977 | [57] 0.958 | [58] 0.972 | [59] 0.923 | [60] 0.952 | [61] 1.01 | [7] 0.949 | [62] 0.985 | [63] 0.962 | [64] 0.958 | [65] 0.924 | [66] 0.979 | [8] 1.02 | [67] 0.982 | [68] 0.976 | [69] 0.968 | [70] 0.977 | [71] 0.982
